# Experimental data as given in PMC4336329 (PLoS ONE, 2015).
# In all, about 310,000 compounds went through this assay and about 14,000 (4.5%) showed an effect of 50% or more. The effect is printed as a negative number. For the sample, strong results were picked, then their nearest neighbours and some compounds at random.
# Biological target: human ether-à-go-go-related gene (hERG) potassium channel (human, UniProt Q12809)
# Assay: primary screen, population patch clamp on CHO cells stably expressing hERG; higher = less effect of the substance
# 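Note: peak tail current of the secondary pulse compared with the same well before compound.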
# Sequence of human ether-à-go-go-related gene (hERG) potassium channel (Q12809 whole entry, looked up): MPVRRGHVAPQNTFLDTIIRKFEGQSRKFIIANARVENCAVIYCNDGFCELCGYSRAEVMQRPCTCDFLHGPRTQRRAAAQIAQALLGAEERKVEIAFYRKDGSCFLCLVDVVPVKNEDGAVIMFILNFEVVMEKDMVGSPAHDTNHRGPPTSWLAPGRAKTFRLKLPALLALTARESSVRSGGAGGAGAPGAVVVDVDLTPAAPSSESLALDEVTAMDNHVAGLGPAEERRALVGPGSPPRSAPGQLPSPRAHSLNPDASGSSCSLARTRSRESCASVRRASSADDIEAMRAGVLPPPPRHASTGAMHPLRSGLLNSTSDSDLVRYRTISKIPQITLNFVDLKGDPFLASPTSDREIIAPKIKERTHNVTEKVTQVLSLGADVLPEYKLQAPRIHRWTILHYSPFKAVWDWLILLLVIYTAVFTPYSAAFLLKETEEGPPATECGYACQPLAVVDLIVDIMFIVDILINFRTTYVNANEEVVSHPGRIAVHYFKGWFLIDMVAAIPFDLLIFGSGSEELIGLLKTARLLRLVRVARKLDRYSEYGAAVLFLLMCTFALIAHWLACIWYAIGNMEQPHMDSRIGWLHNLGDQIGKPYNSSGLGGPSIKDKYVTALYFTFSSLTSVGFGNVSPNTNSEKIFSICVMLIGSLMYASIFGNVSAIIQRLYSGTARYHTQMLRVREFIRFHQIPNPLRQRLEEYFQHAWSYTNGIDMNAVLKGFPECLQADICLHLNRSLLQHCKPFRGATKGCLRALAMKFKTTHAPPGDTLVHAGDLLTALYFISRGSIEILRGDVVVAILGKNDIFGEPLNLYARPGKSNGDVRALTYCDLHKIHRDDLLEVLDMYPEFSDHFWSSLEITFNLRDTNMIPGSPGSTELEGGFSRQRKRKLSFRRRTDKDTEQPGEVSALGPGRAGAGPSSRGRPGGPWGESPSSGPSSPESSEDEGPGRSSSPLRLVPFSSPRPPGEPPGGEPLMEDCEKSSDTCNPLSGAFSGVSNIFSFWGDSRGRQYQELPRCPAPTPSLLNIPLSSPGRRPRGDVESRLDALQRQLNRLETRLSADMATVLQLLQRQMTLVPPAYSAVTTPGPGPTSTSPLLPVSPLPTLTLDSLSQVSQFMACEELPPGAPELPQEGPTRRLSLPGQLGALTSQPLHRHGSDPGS
row,SMILES,"hERG current change (%, negative = inhibition) at 10uM [%]"
1,Cn1c(Br)nc2c1c(=O)n(CC(O)COc1ccccc1)c(=O)n2C (centres unmarked),-1.54
2,CCCCc1ccc(-n2c(Cc3cccs3)n[nH]c2=S)cc1,-56.3
3,O=[N+]([O-])c1ccc(N2CCN(c3ccc([N+](=O)[O-])cc3CO)CC2)c(CO)c1,-64.7
4,CC(NC(=O)c1cc2ccccc2o1)c1cccs1 (centres unmarked),-15.6
5,COc1cccc(NC(=O)Cn2cc(C(=O)C3CC3)c3ccccc32)c1,0.319
6,COc1c2ccccc2nc2ccccc12,13.3
7,O=C(NCc1ccco1)c1ccc(CS(=O)(=O)c2cccc(C(F)(F)F)c2)o1,-60.3
8,CCNc1nc(NCC)nc(N/N=C(\C)c2ccc(OC)cc2)n1,-14.1
9,CN(C(=O)CCS(=O)(=O)c1ccc2c(c1)oc(=O)n2C)C1CCCCC1,3.68
10,Cc1ccc(N(CC(O)CN2C(=O)NC(C)(C)C2=O)S(=O)(=O)c2ccc([N+](=O)[O-])cc2)cc1 (centres unmarked),-32.7
11,Cc1ccc(N2C(=O)C(CN3CCCCC3)C2c2ccccc2)cc1 (centres unmarked),-62.6
12,Cc1ccc2c(c1)C1CN(C)CCC1N2C(=O)/C(C#N)=C/c1ccc2c(c1)OCO2 (centres unmarked),-21.2
13,CC(C)OCCCn1c(=N)c(S(=O)(=O)c2ccccc2)cc2c(=O)n3ccccc3nc21,-43.6
14,CN1C(C(=O)NCCc2cccs2)CC2Cn3c(nc4cc5ccccc5cc43)C21 (centres unmarked),-65.9
15,CC1(C)CC(=O)c2ccc(O)cc2O1,4.03
16,CCN(CC)S(=O)(=O)c1ccc(N2CCOCC2)c(NC(=O)CN2C(=O)NC(C)(c3ccccc3)C2=O)c1 (centres unmarked),-24.1
17,COC(=O)[C@H](C)NC(=O)NCc1ccccc1,1.58
18,CCC(C(=O)Nc1ccccc1OC)n1c(C(=O)OC)cc2ccsc21 (centres unmarked),-11.3
19,O=C(c1ccc(N2CCCCC2)c([N+](=O)[O-])c1)N1CCN(S(=O)(=O)c2ccccc2)CC1,-49.9
20,Cc1ccc2c(c1)C1CN(C)CCC1N2C(=O)COc1ccc(N(C)S(=O)(=O)c2cccs2)cc1 (centres unmarked),-52.9
21,Cc1ccc(NC(=O)CSc2nnc(CNC(=O)c3c(F)cccc3Cl)o2)cc1,3.28
22,CC1(C)CC(CC(=O)Nc2ccccc2[N+](=O)[O-])C(=O)O1 (centres unmarked),-1.77

row,SMILES,"hERG current change (%, negative = inhibition) at 10uM [%]"
1,CCN1CCN(CC(=O)Nc2sc3c(c2C#N)CCC3)CC1,-18.1
2,Cc1cc(C)nc(N2CCC(C(=O)NCc3ccccc3F)CC2)n1,27
3,CCn1nnc(NC(=O)c2ccc(Br)o2)n1,13.7
4,O=C(Oc1c(-c2ccccc2)c(=O)n2c3c(cccc13)CC2)c1ccccc1,-9.09
5,O=C(CN1CCN(c2ccc(Cl)cc2)CC1)Nc1cccc(F)c1,-3.54
6,O=C(c1cccc(OC2CCN(Cc3cccc(OCCO)c3)CC2)c1)N1CCCC1,-2.71
7,CCC(C)c1ccc(NC(=O)C/C(C)=N/NC(=O)c2cnccn2)cc1 (centres unmarked),-17.2
8,CCOC(=O)C1CCN(CC(=O)c2c(C)[nH]c3ccccc23)CC1,-39.7
9,Cc1ccc(/C=C/C(=O)OCC(=O)Nc2ccc3[nH]c(=O)[nH]c3c2)o1,2.52
10,Cc1ccccc1OCCn1cnc2cc([N+](=O)[O-])ccc2c1=O,-7.38
11,CCC(=O)Nc1c(S(=O)(=O)c2ccc(C)cc2)c2nc3ccccc3nc2n1C(C)c1ccccc1 (centres unmarked),-14.9
12,CCCc1nnc(SCC(=O)N2CCOCC2)n1CC1CCCO1 (centres unmarked),23.6
13,Cc1ccc2nc3sc(C(=O)N4CCCc5ccccc54)c(N)c3cc2c1,2.69
14,COC(=O)C1=C(c2ccc(F)cc2OCc2ccccc2)C[C@@H]2CC[C@H]1N2C(=O)NC(C)C,-35.3
15,CCCCCC(=O)Nc1ccc(-c2csc(C)n2)cc1,18.7
16,CN(CC(=O)Nc1ccc(F)c(F)c1)S(=O)(=O)c1cccc2nsnc12,-26.1
17,COc1ccc(C2C=C(c3ccccc3)Nc3ncnn32)cc1 (centres unmarked),-57.4
18,O=C(NCCN1CCc2ccccc2C1)Nc1ccc([N+](=O)[O-])cc1,-70.1
19,Cc1ccc2c(c1)N(CC(=O)N1CCCC1)C(=O)C(C)O2 (centres unmarked),19.4
20,CN(c1ccc(OCC(=O)NCc2cccnc2)cc1)S(=O)(=O)c1ccc(Cl)cc1,-58.4
21,O=C(C1=C(O)C(=O)N(CC2CCCO2)C1c1ccc(Cl)cc1)c1ccco1 (centres unmarked),12.3
22,CCn1c(C(C)NC(=O)Cc2ccccc2)nc2ccccc21 (centres unmarked),-2.26
